Measured values: PubChem BioAssay (NCATS)
Where “and” joins values, the source holds several entries; their conditions need not be identical. Equal entries are not always repeated. Results filed as inconclusive are left out. The source holds several records for some structures; these can differ, active in one and inactive in another. Calls of active or inactive are those of the source. The call rests on the fitted dose curve; in most records, active means well fitted cell-killing curve with a large enough effect; inconclusive means small, poorly fitted or top-dose-only effect, or effect the other way; inactive means no such curve, though single readings can be large or run the other way.

Assay: Viability qHTS for spleen associated tyrosine kinase inhibitor (SYKi) drug resistant MV4-11 cells (AID 1963824); further: nearly all actives have a fitted effect of over 35% in size
Conditions: SYKi-resistant MV4-11 viability, CellTiter-Glo, 72 h; series mostly up to 45 µM
Outline: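 CellTiter-Glo luminescence, read 10 min after reagent addition, reports viability after a 72 hr compound exposure. Cells are an MV4-11 line made resistant to SYK inhibition, seeded at 500 per well onto compound-containing plates.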
Potency means the concentration at half of the fitted maximal effect.

Compound	Potency
c1ccc(-c2ccc(CNc3nc(-c4ccccn4)nnc3-c3ccccc3)cc2)cc1	1.03 µM (active)
C=C1CCC2[C@](C)(CO)C(O)CC[C@]2(C)C1C/C=C1/C(=O)OCC1O (stereo not given in full)	2.63 µM (active)
C[C@]12CCC3=C4CCC(=O)C=C4CC[C@H]3[C@@H]1CC[C@@]2(O)CC#N	inactive
CC(C)C[C@H](CO)Nc1nc(S[C@@H](C)c2ccccc2)nc2nc(N)sc12	6.61 µM (active)
NCCCC[C@H](NC(=O)[C@@H](NC(=O)[C@H](Cc1c[nH]c2ccccc12)NC(=O)[C@H](CCCCN)NC(=O)[C@H](CCCCN)NC(=O)[C@H](Cc1c[nH]c2ccccc12)NC(=O)[C@H](Cc1c[nH]c2ccccc12)NC(=O)[C@H](CCCCN)NC(=O)[C@@H](N)CCCCN)C(c1ccccc1)c1ccccc1)C(N)=O	10.5 µM (active)
Cc1c(NC(=O)c2cc(C(N)=O)nc3cc(F)ccc23)c(C(F)(F)F)nn1Cc1ccc(C#N)cc1	inactive
CNC(=O)c1ccccc1Nc1nc(Nc2ccc3c(c2OC)CCC[C@@H](N2CCN(CCO)CC2)C3)ncc1Cl	0.58 µM (active)
C[C@]1(Cn2ccnn2)[C@H](C(=O)O)N2C(=O)C[C@H]2S1(=O)=O	inactive
CCCCCOc1ccccc1/C(=C\SC)n1ccnc1	18.8 µM (active)
Cc1ccc(NC(=O)Nc2nnc(Sc3ncnc4cc(OCCCN5CCOCC5)ccc34)s2)cc1	0.0166 µM (active)
C#Cc1ccc(-c2ccccc2F)cc1	inactive
C#C[C@]1(O)CC[C@H]2[C@@H]3CCC4=Cc5oncc5C[C@]4(C)[C@H]3CC[C@@]21C	8.41 µM (active)
COc1cc(C)c(/C=C/C(C)=C/C=C/C(C)=C/C(=O)O)c(C)c1C	4.68 µM (active)
COc1cc(C(=O)OC(COCCC(C)C)CN2CCOCC2)cc(OC)c1OC (stereo not given)	inactive
Cc1oc(=O)oc1COC(=O)[C@@H]1N2C(=O)[C@@H](NC(=O)[C@H](N)c3ccccc3)[C@H]2SC1(C)C	inactive
CCCCCCCCCCCCCCCC[N+](C)(C)Cc1ccccc1	1.88 µM (active)
CC1=C(c2ccc(O)cc2)[C@H](c2ccc(OCCN3CCCCC3)cc2)Oc2cc(O)ccc21	8.33 µM (active)
CC(C)(C)Sc1c(CC(C)(C)C(=O)O)n(Cc2ccc(Cl)cc2)c2ccc(OCc3ccc4ccccc4n3)cc12	inactive and 11.8 µM (active)
C=CC(=O)N1CCC(CNc2ncnc(N)c2-c2ccc(Oc3ccccc3)cc2)CC1	8.33 µM (active)
CC1=C(C(=O)O)N2C(=O)[C@@H](NC(=O)[C@H](N)c3ccccc3)[C@H]2SC1	inactive

Compound	Potency
CCC(=O)O[C@]1(C(=O)CCl)[C@@H](C)C[C@H]2[C@@H]3CCC4=CC(=O)C=C[C@]4(C)[C@@]3(F)[C@@H](O)C[C@@]21C	15 µM (active) and 14.8 µM (active)
CC(C(O)c1ccccc1)N(C)CCOC(c1ccccc1)c1ccccc1 (stereo not given)	8.2 µM (active)
CCOc1ccc(Cc2cc([C@@H]3O[C@H](CO)[C@@H](O)[C@H](O)[C@H]3O)ccc2Cl)cc1	18.6 µM (active)
C=C1c2cccc(O)c2C(O)=C2C(=O)[C@]3(O)C(O)=C(C(N)=O)C(=O)[C@@H](N(C)C)[C@@H]3[C@@H](O)[C@H]12	inactive
COc1ccccc1C(=O)Nc1cc2c(cc1N1CCCC1)n(C)c(=O)n2C	9.34 µM (active)
Nc1nc(F)nc2c1ncn2[C@@H]1O[C@H](COP(=O)(O)O)[C@@H](O)[C@@H]1O	14.8 µM (active)
CNS(=O)(=O)c1ccc2c(c1)/C(=C/c1[nH]c3c(c1CCCN1CCN(C)CC1)CCCC3)C(=O)N2	0.332 µM (active)
COc1ccc(Cl)c(Nc2ncnc3cc(OCC4CCN(C)CC4)c(OC)cc23)c1	5.17 µM (active)
Cc1cc(O)cc2c1O[C@](C)(CCC[C@H](C)CCC[C@H](C)CCCC(C)C)CC2	inactive
CC[C@@]1(O)C(=O)OCc2c1cc1n(c2=O)Cc2c-1nc1ccccc1c2CCNC(C)C	0.0059 µM (active)
Nc1nc(F)nc2c1ncn2C1OC(COP(=O)(O)O)C(O)C1O (stereo not given)	14.8 µM (active)
CC[C@H](Nc1ncnc2nc[nH]c12)c1oc2ccccc2c(=O)c1-c1cccc(F)c1	14.8 µM (active)
Cc1ccc(-n2nc(C(C)(C)C)cc2NC(=O)NCc2cc(F)ccc2Oc2ccc3c(cnn3CCO)c2)cc1	10.3 µM (active)
CCCCCCCCCCCCCC[N+](C)(C)Cc1ccccc1	3.35 µM (active)
CCCCN1C[C@H](O)[C@@H](O)[C@H](O)[C@H]1CO	inactive
O=C(c1ccc(/C=C/c2n[nH]c3ccccc23)cc1)N1CCNCC1	0.206 µM (active)
C=C1C(=O)OC2/C=C(/C)CC/C=C(/C)CCC12 (stereo not given)	5.25 µM (active)
Cc1c(O)cccc1C(=O)NC(CSc1ccccc1)C(O)CN1CC2CCCCC2CC1C(=O)NC(C)(C)C (stereo not given)	11.8 µM (active)
CCOC(=O)c1ccnc(CNCC(=O)N(CC)CCN(C)C)c1	inactive
CCC[C@@H]1C[C@@H](C(=O)N[C@@H]([C@H]2O[C@H](SC)[C@H](O)[C@@H](O)[C@H]2O)[C@H](C)Cl)N(C)C1	inactive
